BJeLR viability: BJeLR cell viability loss, primary screen, luminescence, CellTiterGlo ATP; BJeLR fibroblasts viability, 48 h; HRASV12, hTERT and SV40 LT/ST transformed; 0.64% of 30,000 active; viability loss activity score, % (no concentration beside the values); in the data active = viability loss activity score above about 50%; inconclusive = no clear call, values can overlap the other calls; inactive = below about 35%;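 also: higher score means fewer live cells and less ATP luminescence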
Shh pathway inh: Hedgehog pathway signaling inhibitors, primary screen, luminescence, Shh-LIGHT2 cells, Gli-luciferase; Shh-LIGHT2 Gli-luciferase reporter, 30 h; AID 2313, 2010; 2.1% of 22,000 active; inhibition, % (no concentration beside the values);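 active = mean inhibition across valid replicates above about 65%, limit read from the data; inconclusive = mean under the limit, yet half or more replicates past it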;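 also: pathway switched on by Shh-conditioned medium diluted 1 in 25 in low serum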
MITF inhib: inhibitors of MITF, primary screen, MITF inhibitor project, cell-based, luminescence; TRPM1 promoter luciferase, 24 h; inhibition, % (concentration not given with the values); 0.28% of 37,000 active; AID 2240, 2010; in the data active = inhibition above about 85%; inconclusive = no clear call, values can overlap the other calls; inactive = below about 68%;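 also: human melanocyte line stably carrying TRPM1 promoter luciferase reporter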
An asterisk follows results filed as active; u = inconclusive; x = no result shown. This excerpt belongs to a sample that is enriched for hits.

SMILES | BJeLR viability | Shh pathway inh | MITF inhib
Cc1ccc(S(=O)(=O)/C(C#N)=C/Nc2cc(C(F)(F)F)cc(C(F)(F)F)c2)cc1 | 17 | 101* | 26
CCN(C(=O)c1cc2c(C)nc3ccccc3c2o1)c1cccc(Cl)c1 | -7 | x | x
CC(C)(C)c1cc(/C=C(\C#N)C(N)=S)cc(C(C)(C)C)c1O | -3 | 106* | 91*
Cc1cc(-c2ccc(F)cc2)nc2cc(C(=O)Nc3ccccc3C(F)(F)F)nn12 | -1 | x | x
COc1cc(O)c(Cc2ccccc2O)c(O)c1C(=O)CCc1ccccc1 | 22 | 30 | 75
C[C@@H]1CN([C@H](C)CO)C(=O)c2cccc(NC(=O)C3CCCCC3)c2O[C@H]1CN(C)S(=O)(=O)c1ccc(F)cc1 | 0 | 6 | 0
C=C1C(=O)O[C@@H]2C3C(=C(C)[C@@H](O)[C@@H](OC(=O)/C(=C/C)COC(C)=O)[C@@H]12)C(=O)[C@H]1O[C@@]31C (some centres not stated) | 90* | 72* | 58
C/C=C(\C)C(=O)O[C@H]1[C@H](OC(C)=O)[C@@]2(CO)C(CC1(C)C)C1=CCC3[C@@]4(C)CC[C@H](O[C@@H]5O[C@H](C(=O)O)[C@@H](O)[C@H](O[C@@H]6O[C@H](CO)[C@H](O)[C@H](O)[C@H]6O[C@@H]6O[C@@H](C)[C@H](O)[C@@H](O)[C@H]6O)[C@H]5O[C@@H]5O[C@H](CO)[C@@H](O)[C@H](O)[C@H]5O)C(C)(C)C4CC[C@@]3(C)[C@]1(C)C[C@H]2O (some centres not stated) | x | 111* | x
C[C@@H]1O[C@@H](O[C@H]2[C@H](O)[C@@H](O[C@@H]3O[C@H](CO)[C@@H](O)[C@H](O)[C@H]3O)[C@H](O[C@H]3CC[C@@]4(C)C(=CC[C@@H]5C4CC[C@@]4(C)C5C[C@@H]5O[C@]6(CC[C@@](C)(CO)O6)[C@@H](C)[C@@H]54)C3)O[C@@H]2CO)[C@H](O)[C@H](O)[C@H]1O (some centres not stated) | -2 | -1 | -1
O=C(CSc1nc2ccc([N+](=O)[O-])cc2[nH]1)Nc1cc(C(F)(F)F)cc(C(F)(F)F)c1 | x | x | 87*
O=S(=O)(Cc1ccc(Cl)cc1)CC(O)COc1ccc(F)cc1 (configuration not stated) | 0 | -35 | 12
C=CCNC(=O)c1cc2c(=O)n3cccc(C)c3nc2n(CC2CCCO2)c1=N (configuration not stated) | 13 | x | x
CN1C(=O)[C@@]2(Cc3ccccc3)SSS[C@]1(CO)C(=O)N2C | 87* | 70* | 91*
O=C(O)c1c(CNCCc2ccc(Cl)cc2)c2ccccc2n1Cc1ccccc1 | 3 | x | x
COc1ccc(-c2cc(C(=O)NCc3cccc(OC)c3)c3ccccc3n2)cc1 | -2 | x | x
CCC(=O)OC1(C(=O)CCl)[C@@H](C)C[C@H]2[C@@H]3CCC4=CC(=O)C=C[C@]4(C)[C@@]3(F)[C@@H](O)C[C@@]21C (some centres not stated) | -1 | 50 | -31
O=C1c2ccccc2C(=O)N1C(CO)C(O)c1ccccc1 (configuration not stated) | 4 | -21 | 11
O=C(CC12CC3CC(CC(C3)C1)C2)N1CCC(O)(c2ccc(Cl)cc2)CC1 | 3 | x | x
Cc1ccc(-c2nc3ccccc3[nH]2)cc1NC(=O)COc1cccc([N+](=O)[O-])c1 | x | x | -4
CC1(C)CC[C@]2(C(=O)O[C@@H]3O[C@H](CO)[C@@H](O)[C@H](O)[C@H]3O)CC[C@]3(C)C(=CCC4[C@@]5(C)CC[C@H](O[C@@H]6O[C@H](C(=O)O)[C@@H](O[C@@H]7O[C@H](CO)[C@@H](O)[C@H](O)[C@H]7O)[C@H](O)[C@H]6O)C(C)(C)C5CC[C@]43C)C2C1 (some centres not stated) | 2 | 7 | 10
Oc1c(C(Nc2ccccn2)c2ccccn2)cc(Cl)c2cccnc12 (configuration not stated) | x | x | 56
N#Cc1ccc(C23CC4CC(CC(C4)C2)C3)nc1SCc1ccccn1 | 2 | x | x
OC(c1ccccc1)c1oc2ccccc2c1-c1cnn(-c2ccccc2)c1 (configuration not stated) | 0 | 98* | 70
Nc1nnc(SCc2cccnc2)s1 | x | x | -7
CN=c1scc(C)n1/N=C/c1c(Cl)cccc1Cl | 5 | x | x
SMILES | BJeLR viability | Shh pathway inh | MITF inhib
CCOc1ccc(-n2c(=O)c3c4c(sc3n(CC(=O)N(CC)CC)c2=O)CCCCC4)cc1 | 9 | x | x
CC(C)(C)c1ccc(OCC(=O)Nc2ccc3c(c2)oc2ccccc23)cc1 | 1 | x | x
COc1c2c(cc3oc(=O)ccc13)OC(C)(C)C=C2 | 1 | -37 | -85
Clc1cccc(Nc2nnc(-c3ccccc3)c3ccccc23)c1 | -5 | 94* | 66
CCc1ccc(Sc2cc(C(=O)NCc3cccnc3)c3ccccc3n2)cc1 | 2 | x | x
Cc1ccccc1C(=O)NCCC(C)C | -1 | x | x
Cc1onc(-c2ccccc2)c1C(=O)NCCCn1ccnc1 | x | x | -9
COc1ccc(CCN2C(=S)NC3CC2(C)Oc2c(OC)cc(Br)cc23)cc1OC (configuration not stated) | -3 | x | x
O=c1[nH]c(/C=C2/C=Nc3ccc(Br)cc32)c(O)n1Cc1ccc(Br)cc1 | 5 | x | x
O=C(CCSc1nc2ccccc2o1)N1CCOCC1 | x | x | -27
COC(=O)c1c(C)oc2ccc(OCC#N)cc12 | 2 | x | x
C[C@@H]1CCCCO[C@@H](CN(C)S(=O)(=O)c2cccs2)[C@@H](C)CN([C@H](C)CO)C(=O)c2cc(NS(C)(=O)=O)ccc2O1 | x | 67* | -2
CCC(=O)[C@@]1(C)[C@H](C)C[C@H]2[C@@H]3CCC4=CC(=O)C=C[C@]4(C)[C@H]3[C@@H](O)C[C@@]21C | -9 | 65* | -13
CCCCn1c(-c2ccccc2)nc(=S)c2c1CCCC2 | 11 | x | x
C=C1C(=O)O[C@@H]2C=C(C)[C@@H]3CC[C@@](C)(O)[C@@H]3C[C@H]12 | -12 | 10 | -1
Cc1ccc(-c2nc3ccccc3[nH]2)cc1NC(=O)COc1ccccc1[N+](=O)[O-] | x | x | 86*
CCC(C(=O)NC(C)C)n1c2ccccc2c2nc(=O)cc(C)n21 (configuration not stated) | 0 | x | x
CCOc1ccc(CC(=O)NCc2cn3ccc(C)cc3n2)cc1 | 0 | x | x
Cc1oc2c(c1C(=O)NCCC(C)C)C(=O)c1ccccc1C2=O | 32 | 90* | u
COc1cc([C@@H]2c3cc4c(cc3[C@@H](OC3OC5COC(C)OC5C(O)C3O)[C@H]3COC(=O)[C@H]23)OCO4)cc(OC)c1O (some centres not stated) | 52* | -13 | 40
C/C=C(\C)C(=O)O[C@@H]1C(C)=C2[C@H]3OC(=O)[C@](C)(O)[C@]3(O)[C@H](OC(=O)C(C)CC)C[C@@](C)(OC(C)=O)[C@@H]2[C@H]1OC(=O)CCCCCCC (some centres not stated) | x | 99* | x
COc1ccc(S(=O)(=O)Nc2ccc3c(c2)C(=O)N([C@@H](C)CO)C[C@H](C)[C@H](CN(C)Cc2ccc(Oc4ccccc4)cc2)O3)cc1 | x | 40 | 47
C=CCc1ccc(O[C@@H]2O[C@H](CO)[C@@H](O)[C@H](O)[C@H]2O)c(O[C@@H]2O[C@H](CO)[C@@H](O)[C@H](O)[C@H]2O)c1 | 70* | -5 | 10
C=CCc1ccc(OCc2ccccc2)c(OC)c1 | 1 | x | x
Cc1c(CNC(C)C23CC4CC(CC(C4)C2)C3)c(C(=O)O)c(C)n1Cc1ccccc1 (configuration not stated) | 2 | x | x
COC(=O)C1=C(C)NC2=C(C(=O)CCC2)C1c1ccccc1 (configuration not stated) | 0 | x | x
CCC(=O)Oc1cc2c(C)cc(=O)oc2cc1Cl | -2 | x | x
COC(=O)C1=C(C)NC(C)=C(C(=O)OCCCN2CCC(c3ccccc3)(c3ccccc3)CC2)C1c1cccc([N+](=O)[O-])c1 (configuration not stated) | -3 | 72* | 110*
COC(=O)c1ccc(NC(=O)CSc2cc(C)c3ccccc3n2)cc1 | x | x | 20
Cc1oc(-c2ccc3c(c2)OCCO3)cc1C(=O)NCC(=O)O | x | x | 86*

High-throughput results as filed in PubChem.
